Pf growth 48h = Primary qHTS for delayed death inhibitors of the malarial parasite plastid, 48 hour incubation; P. falciparum luciferase growth in erythrocytes, 48 h; Potency, µM (doses to about 28.7 µM), for the others: at the highest dose activity change, negative = inhibition, usual class: inhibitors; actives 5.9% (n = 310,000); further: potency means the concentration at half of the fitted maximal effect; on the % scale 0 is the no-effect control and ±100 the full control effect
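Here the parasites carry a stable luciferase gene and grow inside erythrocytes in Albumax-based RPMI medium with compound for one erythrocytic cycle. Activity is scored as loss of luminescent signal.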
Pf growth 96h = Primary qHTS for delayed death inhibitors of the malarial parasite plastid, 96 hour incubation; Potency, µM (top dose mostly 28.7 µM), for the others: at the top dose activity change, negative = inhibition, actives largely listed as inhibitors; P. falciparum luciferase reporter growth, 96 h; actives 6.9% (n = 320,000); further: potency means the concentration at half of the fitted maximal effect; on the % scale 0 is the no-effect control and ±100 the full control effect
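P. falciparum expressing integrated firefly luciferase grown in erythrocytes (2% hematocrit, 0.05% parasitemia final) with compounds for 96 hours at 37 C, 5% CO2. Growth inhibition read as loss of luminescence after adding luciferase detection reagent.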
Lassa entry inh = qHTS for Inhibitors of binding or entry into cells for Lassa Virus; Lassa virus pseudotype entry inhibition, cell reporter; Potency, µM (top dose mostly 37.9 µM), inactives show at the top dose activity change, negative = inhibition, usual class: inhibitors; actives 1.2% (n = 300,000); AID 540256, 2011; calls by dose curve; tested in HEK293 cells; further: potency means the concentration at half of the fitted maximal effect; on the % scale 0 is the no-effect control and ±100 the full control effect; nearly all actives have a fitted effect of over 50% in size
Marburg entry inh = qHTS for inhibitors of binding or entry into cells for Marburg Virus. actives 1.8% (n = 300,000). Marburg virus pseudotyped entry inhibition, cell reporter. Potency, µM (highest dose often 37.8 µM), for the others: at the top dose activity change, negative = inhibition, usual class: inhibitors; calls by dose curve; tested in HEK293 cells; further: potency means the concentration at half of the fitted maximal effect; on the % scale 0 is the no-effect control and ±100 the full control effect
Shiga toxin inh = A qHTS for Small Molecule Inhibitors of Shiga Toxin; Vero cells, Shiga toxin protein synthesis inhibition reporter; actives 9.2% (n = 290,000); inhibition, % at 38.7 µM; in the data active means inhibition mostly above about 28%, no sharp cut-off; inactive means mostly below about 43%; further: 0% is about no effect
Cycloheximide cs = Cycloheximide Counterscreen for Small Molecule Inhibitors of Shiga Toxin. cell reporter, cycloheximide protein synthesis inhibition counterscreen. max response, %. actives 12% (n = 300,000). AID 2314, 2010; in the data active means max response mostly above about 13%, no sharp cut-off; inactive means mostly below about 14%; further: read at 38.3 µM for the half of the compounds with a filed dose; 0% is about no effect
* = called active by the depositor; i = inactive; ? = inconclusive; / = not tested or not shown; + = active, no number; [ ] = another dose, or the depositor's remark. A selection: hits, their analogues and other compounds. The true share with any hit is near 19%. Unless noted, the call rests on the fitted dose curve; in most records, active means well fitted inhibition curve with a large enough effect; inconclusive means small, poorly fitted or top-dose-only effect, or another doubt; inactive means no such curve, though single readings can be large or run the other way.

SMILES	Pf growth 48h	Pf growth 96h	Lassa entry inh	Marburg entry inh	Shiga toxin inh	Cycloheximide cs
Cn1c(N)c(C(=O)COC(=O)c2cc(S(=O)(=O)N3CCOCC3)ccc2F)c(=O)n(C)c1=O	/	/	-29%	7.1µM*	/	/
CCCOc1ccc(C(=O)NNC(=S)NC(=O)c2cc(-c3ccc(Cl)cc3)nc3ccccc23)cc1	?	8%	-10%	?	-33	1
Cc1ccsc1/C=N/NC(=O)Cc1ccc([N+](=O)[O-])cc1	/	/	1%	-26%[46.1 µM]	/	/
O=C(Nc1nnc(/C=C/c2ccccc2)s1)c1ccco1	9%	8%	/	/	63*	30*
CCOc1cc(/C=N/Nc2nc(N3CCCC3)nc(N3CCCC3)n2)ccc1O	?	?	-16%	?	-3	1
Cc1ccc(C)c(N(CC(=O)NCC2CCCO2)C(=O)CCC(=O)Nc2nccs2)c1 (stereo not drawn)	0%	?	/	-12%[46.1 µM]	6	-4
CC(C)NC(=O)c1c(O)c2ccccc2[nH]c1=O	10µM*	4.1µM*	1%	10%	-4	14
Cc1cc(C(=O)NC(C)C2CCCO2)cs1 (stereo not drawn)	5%	-27%	-2%	6%	33	-4
CS(=O)(=O)N(CC(=O)NCCSC1CCCCC1)c1ccc2c(c1)OCO2	5.2µM*	-17%	-22%	?	15	-2
O=C(c1ccc(OC2CCN(CCc3ccccc3)CC2)cc1)N1CCCC(CCCO)C1 (stereo not drawn)	?	-28%	/	/	-4	1
COc1ccccc1NC(=O)CSc1nnc(CNC(=O)c2ccco2)o1	2%	?	10%	1%	9	-3
CCN(CC)C(=O)C1=C(C)Nc2nc3ccccc3n2C1c1cccc(OC)c1 (stereo not drawn)	/	?	-20%[46.1 µM]	-16%[46.1 µM]	-2	6
Cc1nn(C)cc1/C=N/NC(=S)Nc1ccc(Cl)cc1Cl	35%	-24%	-2%	?	+	12*
O=C(O)C1CCC(Cn2c(SCc3cc(=O)n4cc(Cl)ccc4n3)nc3ccsc3c2=O)CC1 (stereo not drawn)	-13%	-26%	0%	-2%	-19	-5
S=c1[nH]nc(-c2ccco2)n1/N=C/C(Cl)=C/c1ccccc1	5.2µM*	65%	?	?	73*	53*
CN(CC(=O)Nc1cccc(F)c1)C(=O)c1ccc(COc2ccccc2)cc1	?	6%	-20%	?	/	/
COc1ccc(/C=N/NC(=O)c2cccc(OC(F)(F)C(F)F)c2)c(OC)c1OC	8%	11%	10µM*	23%	1	-3
COC(=O)c1cnn(C(=O)c2cc(OC)ccc2Br)c1N	3%	-2%	?	17%	14	-1
O=C(COc1ccccc1Cl)Nc1ccc(CN2CCOCC2)cc1	0%	51%	/	/	8	21*
COc1ccc(C(=O)/C=C/c2ccc(N(C)C)cc2)c(OC)c1	?	2.1µM*	10µM*	7.1µM*	30	26*
CCOc1cccc2sc(N3CCN(C(=O)c4ccco4)CC3)nc12	/	/	-4%[46.1 µM]	/	/	/
Cc1nc2ccc(S(=O)(=O)Nc3ccc(-c4nc5cccnc5s4)cc3)cc2s1	77%	39%	25%	34%	49*	37*
Cc1ccc(S(=O)(=O)OC[C@@H]2CN3[C@H](c4ccc(Br)cc4)[C@H](C)CC[C@H]3C(=O)O2)cc1	/	/	/	-12%[14.2 µM]	/	/
O=C(c1cccs1)N1CCc2c([nH]c3ccccc23)C1c1ccccn1 (stereo not drawn)	?	33%	/	/	-3	-4
Cc1nn(CCc2n[nH]c(=S)n2-c2ccc(F)cc2)c(C)c1[N+](=O)[O-]	0%	/	?	19%	-11	-2
SMILES	Pf growth 48h	Pf growth 96h	Lassa entry inh	Marburg entry inh	Shiga toxin inh	Cycloheximide cs
COc1cc(CNc2ccccc2SC)ccc1O	14%	5%	19%[14.3 µM]	-13%	70*	25
Cn1c(SCC(N)=O)nnc1-c1cnccn1	29%	15%	7%	6%	2	4
CN(c1ccccc1)S(=O)(=O)c1ccc(C(=O)NCC(c2ccco2)N2CCCCC2)cc1 (stereo not drawn)	?	7.4µM*	/	/	/	/
COc1cc(/C=C/C(=O)OCC(=O)Nc2c(C)n(C)n(-c3ccccc3)c2=O)cc(OC)c1OC	?	10µM*	/	/	/	/
CCC(=O)c1cn(CC(=O)NCc2ccco2)c2ccccc12	58%	30%	4%	14%	61*	43*
c1ccc2c(c1)N1CCCN=C1N2CCN1CCCCC1	?	11%	-26%	13µM*	45	-4
Cc1cc(/C=N/NC(=O)c2cccs2)c(C)n1-c1ccccc1	/	-70%	2.1µM*	?	11*	26*
Cc1ccc(C(=O)NNC(=O)CCCN2C(=O)/C(=C/c3ccccc3Cl)SC2=S)cc1	-18%	?	?	11µM*	-14	-8
COc1ccc(N2CCN(C(=O)COC(=O)c3ccco3)CC2)cc1	1%	31%	9%	-6%	-10	-3
COc1ccc(C(CNC(=O)Cn2c(=O)oc3ccccc32)N(C)C)cc1 (stereo not drawn)	4%	-7%	-2%	-17%	-18	-8
COc1ccc(S(=O)(=O)N2CCCC(C(=O)NC3CCCC3)C2)cc1OC (stereo not drawn)	-12%	?	?	1%[46.1 µM]	-16	-7
OC(CN1C2=NCCCN2c2ccccc21)c1ccc2c(c1)OCO2 (stereo not drawn)	?	39%	4%	-13%	-5	-2
O=C(NCCCN1CCCC1)c1ccc(Cn2c(=S)[nH]c3ccc(Br)cc3c2=O)cc1	13µM*	23%	/	/	20	7
CCCOC1CCCN(Cc2nc(-c3cnccn3)no2)C1 (stereo not drawn)	41%	10µM*	10%[46.1 µM]	?	6	-3
CC1CCCCN1CCCNC(=O)c1cc(Sc2ccc(Cl)cc2)nc2ccccc12 (stereo not drawn)	/	/	26%[46.1 µM]	/	/	/
CCCn1c2c(c(=N)c3c1CCC3)CCCC2	0.37µM*	0.12µM*	?	?	-4	-3
CCN1C(=O)[C@H]2[C@@H](c3ccc(-c4ccccc4)c(OC)c3)N[C@@](Cc3ccccc3)(C(=O)OC)[C@H]2C1=O	1.9µM*	0.66µM*	/	/	/	/
Cc1ccc(S(=O)(=O)N2CCC(=O)N([C@H](COCc3ccc(Cl)cc3)Cc3ccccc3)CC2)cc1	/	/	/	/	-6	1
CCOC(=O)NN1C(=O)c2ccccc2NC12CCCC2	8%	?	7%	-22%[46.1 µM]	16	-2
CCOC(=O)c1c(-c2ccc(-c3ccccc3)cc2)csc1NC(=O)CCN1CCOCC1	?	4.7µM*	10µM*	?	-10	-4
COc1cccc(NC(=O)C(=O)NCC(c2cccnc2)N2CCN(c3ccccc3)CC2)c1 (stereo not drawn)	/	/	11µM*	/	/	/
CCOc1ccccc1Nc1nc(N)nc(Cl)c1CC	/	/	4%[46.1 µM]	?	/	/
O=C(CSc1ncn[nH]1)c1cccc([N+](=O)[O-])c1	11%	?	-11%	?	18	5
Cc1ncc(CO)c2c1Oc1nc(-c3ccccc3)nc(SCC(=O)Nc3cccc(C(F)(F)F)c3)c1C2	/	/	15%[46.1 µM]	/	/	/

Screens as filed in PubChem.
